The text below walks through data of ChEMBL document CHEMBL2218924, “A broad activity screen in support of a chemogenomic map for kinase signalling research and drug discovery” (Biochem J, 2013).

Each structure is given as a SMILES string.

In assay [1] the target is Tyrosine-protein kinase SYK (Homo sapiens) (UniProt P43405). As to conditions: at 10 µM.
For assay [2], the target named is T1, Mitogen-activated protein kinase kinase kinase 7 (Homo sapiens) (UniProt O43318).
T1 sequence (whole entry): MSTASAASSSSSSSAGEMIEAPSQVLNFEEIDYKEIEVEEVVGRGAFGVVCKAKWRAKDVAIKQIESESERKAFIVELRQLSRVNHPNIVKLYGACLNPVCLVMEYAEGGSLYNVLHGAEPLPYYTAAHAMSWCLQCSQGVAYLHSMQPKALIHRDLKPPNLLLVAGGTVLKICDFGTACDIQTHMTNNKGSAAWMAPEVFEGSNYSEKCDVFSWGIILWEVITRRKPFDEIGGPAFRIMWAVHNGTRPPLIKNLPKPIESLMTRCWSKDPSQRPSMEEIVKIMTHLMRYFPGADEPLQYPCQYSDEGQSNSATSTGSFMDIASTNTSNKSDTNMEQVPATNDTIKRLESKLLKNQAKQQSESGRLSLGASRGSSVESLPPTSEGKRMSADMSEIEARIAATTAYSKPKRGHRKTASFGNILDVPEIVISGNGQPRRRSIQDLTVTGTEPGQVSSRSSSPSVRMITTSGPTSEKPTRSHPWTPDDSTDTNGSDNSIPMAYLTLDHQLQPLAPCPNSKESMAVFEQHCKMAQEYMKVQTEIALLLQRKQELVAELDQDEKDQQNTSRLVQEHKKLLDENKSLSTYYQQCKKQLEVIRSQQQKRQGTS
The following applies: at 1 µM.

Assay [3] deals with T1, Mitogen-activated protein kinase kinase kinase 7 (Homo sapiens). The following applies: at 10 µM.
The target of assay [4] is T2, Serine/threonine-protein kinase TAO1 (Homo sapiens) (UniProt Q7L7X3).
T2 sequence (whole entry): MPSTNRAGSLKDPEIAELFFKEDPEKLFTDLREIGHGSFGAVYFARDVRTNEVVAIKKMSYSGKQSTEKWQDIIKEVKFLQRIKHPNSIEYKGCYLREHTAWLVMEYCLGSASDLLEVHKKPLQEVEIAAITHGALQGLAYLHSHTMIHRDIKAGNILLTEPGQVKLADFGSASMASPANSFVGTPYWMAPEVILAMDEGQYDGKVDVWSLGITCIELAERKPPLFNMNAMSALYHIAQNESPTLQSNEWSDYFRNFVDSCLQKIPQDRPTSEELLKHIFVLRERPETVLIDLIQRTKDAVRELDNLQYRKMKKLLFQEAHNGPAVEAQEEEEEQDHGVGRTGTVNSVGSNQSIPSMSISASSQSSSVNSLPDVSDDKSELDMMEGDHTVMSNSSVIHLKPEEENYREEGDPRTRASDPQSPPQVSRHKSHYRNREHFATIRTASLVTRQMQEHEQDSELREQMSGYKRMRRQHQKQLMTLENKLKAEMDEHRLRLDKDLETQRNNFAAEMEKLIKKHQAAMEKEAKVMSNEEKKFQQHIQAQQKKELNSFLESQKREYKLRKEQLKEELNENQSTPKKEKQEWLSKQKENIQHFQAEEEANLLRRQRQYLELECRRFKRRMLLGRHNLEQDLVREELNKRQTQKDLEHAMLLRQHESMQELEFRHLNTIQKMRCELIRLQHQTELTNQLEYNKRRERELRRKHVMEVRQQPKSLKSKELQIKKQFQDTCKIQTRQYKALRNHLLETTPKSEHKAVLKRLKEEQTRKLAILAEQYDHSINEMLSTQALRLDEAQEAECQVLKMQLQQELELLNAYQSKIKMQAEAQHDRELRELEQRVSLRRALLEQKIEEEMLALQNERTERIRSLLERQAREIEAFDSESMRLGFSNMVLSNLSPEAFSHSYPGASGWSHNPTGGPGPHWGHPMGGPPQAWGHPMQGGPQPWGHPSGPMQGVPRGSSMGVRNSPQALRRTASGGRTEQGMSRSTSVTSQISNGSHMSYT
As to conditions: at 1 µM.

The target in assay [5] is T2, Serine/threonine-protein kinase TAO1 (Homo sapiens). The following applies: at 10 µM.
Assay [6] deals with T3, Serine/threonine-protein kinase TAO2 (Homo sapiens) (UniProt Q9UL54).
T3 sequence (whole entry): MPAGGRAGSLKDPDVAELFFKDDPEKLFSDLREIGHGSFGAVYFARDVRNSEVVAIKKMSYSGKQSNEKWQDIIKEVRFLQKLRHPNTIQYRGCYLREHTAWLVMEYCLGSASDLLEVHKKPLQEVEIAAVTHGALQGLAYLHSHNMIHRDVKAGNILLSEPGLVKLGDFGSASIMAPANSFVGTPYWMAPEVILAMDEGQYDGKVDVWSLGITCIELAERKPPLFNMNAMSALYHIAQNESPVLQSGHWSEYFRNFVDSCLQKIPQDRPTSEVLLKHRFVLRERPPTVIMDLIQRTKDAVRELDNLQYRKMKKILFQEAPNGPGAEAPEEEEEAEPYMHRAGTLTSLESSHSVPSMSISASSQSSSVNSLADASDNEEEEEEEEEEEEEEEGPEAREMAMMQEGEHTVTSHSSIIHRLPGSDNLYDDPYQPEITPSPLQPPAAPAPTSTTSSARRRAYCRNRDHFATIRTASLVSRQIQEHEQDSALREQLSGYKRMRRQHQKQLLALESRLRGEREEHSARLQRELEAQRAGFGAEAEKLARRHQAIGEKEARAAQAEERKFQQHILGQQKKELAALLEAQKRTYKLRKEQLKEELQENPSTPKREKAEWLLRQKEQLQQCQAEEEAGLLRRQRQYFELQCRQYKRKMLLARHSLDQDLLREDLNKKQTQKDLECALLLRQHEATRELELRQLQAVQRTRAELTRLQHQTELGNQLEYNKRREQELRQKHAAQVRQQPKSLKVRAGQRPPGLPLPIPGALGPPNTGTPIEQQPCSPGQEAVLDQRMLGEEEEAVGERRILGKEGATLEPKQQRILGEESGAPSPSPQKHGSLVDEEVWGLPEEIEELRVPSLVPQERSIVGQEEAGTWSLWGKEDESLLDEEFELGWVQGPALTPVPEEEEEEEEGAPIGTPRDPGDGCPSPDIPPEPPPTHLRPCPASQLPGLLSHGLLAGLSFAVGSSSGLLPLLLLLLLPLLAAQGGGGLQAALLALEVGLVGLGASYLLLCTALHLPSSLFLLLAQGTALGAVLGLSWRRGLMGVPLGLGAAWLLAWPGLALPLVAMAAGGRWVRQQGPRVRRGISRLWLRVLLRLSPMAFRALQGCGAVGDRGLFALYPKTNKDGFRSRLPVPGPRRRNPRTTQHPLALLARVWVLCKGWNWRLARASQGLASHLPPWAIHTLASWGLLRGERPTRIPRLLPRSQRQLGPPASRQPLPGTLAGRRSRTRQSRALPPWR
The following applies: at 1 µM.

The target in assay [7] is T3, Serine/threonine-protein kinase TAO2 (Homo sapiens). As to conditions: at 10 µM.
Assay [8] concerns the target T4, Serine/threonine-protein kinase TAO3 (Homo sapiens) (UniProt Q9H2K8).
T4 sequence (whole entry): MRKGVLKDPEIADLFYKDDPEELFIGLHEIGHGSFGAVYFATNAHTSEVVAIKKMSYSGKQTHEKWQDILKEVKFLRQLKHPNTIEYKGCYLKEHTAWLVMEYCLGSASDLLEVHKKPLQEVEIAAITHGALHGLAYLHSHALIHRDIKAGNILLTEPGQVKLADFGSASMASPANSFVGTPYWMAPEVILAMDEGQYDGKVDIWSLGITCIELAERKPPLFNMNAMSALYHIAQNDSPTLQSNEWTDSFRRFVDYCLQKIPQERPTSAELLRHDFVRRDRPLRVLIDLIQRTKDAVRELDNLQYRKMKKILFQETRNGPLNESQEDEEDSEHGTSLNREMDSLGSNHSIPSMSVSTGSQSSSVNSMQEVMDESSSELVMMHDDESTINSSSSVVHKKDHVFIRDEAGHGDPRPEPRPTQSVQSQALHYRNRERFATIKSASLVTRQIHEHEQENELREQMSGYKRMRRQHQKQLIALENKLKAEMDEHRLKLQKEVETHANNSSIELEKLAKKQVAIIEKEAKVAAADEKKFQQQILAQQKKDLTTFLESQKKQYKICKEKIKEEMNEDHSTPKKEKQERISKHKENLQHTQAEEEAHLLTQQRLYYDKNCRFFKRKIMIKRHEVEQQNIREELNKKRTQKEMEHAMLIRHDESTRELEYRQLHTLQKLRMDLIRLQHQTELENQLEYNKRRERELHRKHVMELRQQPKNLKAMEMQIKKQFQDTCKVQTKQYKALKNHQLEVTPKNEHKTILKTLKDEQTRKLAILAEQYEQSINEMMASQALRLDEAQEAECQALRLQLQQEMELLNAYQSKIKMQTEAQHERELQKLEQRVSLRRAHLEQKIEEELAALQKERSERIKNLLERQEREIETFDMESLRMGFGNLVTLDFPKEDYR
The following applies: at 1 µM.

Assay [9] addresses T4, Serine/threonine-protein kinase TAO3 (Homo sapiens). The following applies: at 10 µM.
Assay [10] concerns the target T5, Serine/threonine-protein kinase TBK1 (Homo sapiens) (UniProt Q9UHD2).
T5 sequence (whole entry): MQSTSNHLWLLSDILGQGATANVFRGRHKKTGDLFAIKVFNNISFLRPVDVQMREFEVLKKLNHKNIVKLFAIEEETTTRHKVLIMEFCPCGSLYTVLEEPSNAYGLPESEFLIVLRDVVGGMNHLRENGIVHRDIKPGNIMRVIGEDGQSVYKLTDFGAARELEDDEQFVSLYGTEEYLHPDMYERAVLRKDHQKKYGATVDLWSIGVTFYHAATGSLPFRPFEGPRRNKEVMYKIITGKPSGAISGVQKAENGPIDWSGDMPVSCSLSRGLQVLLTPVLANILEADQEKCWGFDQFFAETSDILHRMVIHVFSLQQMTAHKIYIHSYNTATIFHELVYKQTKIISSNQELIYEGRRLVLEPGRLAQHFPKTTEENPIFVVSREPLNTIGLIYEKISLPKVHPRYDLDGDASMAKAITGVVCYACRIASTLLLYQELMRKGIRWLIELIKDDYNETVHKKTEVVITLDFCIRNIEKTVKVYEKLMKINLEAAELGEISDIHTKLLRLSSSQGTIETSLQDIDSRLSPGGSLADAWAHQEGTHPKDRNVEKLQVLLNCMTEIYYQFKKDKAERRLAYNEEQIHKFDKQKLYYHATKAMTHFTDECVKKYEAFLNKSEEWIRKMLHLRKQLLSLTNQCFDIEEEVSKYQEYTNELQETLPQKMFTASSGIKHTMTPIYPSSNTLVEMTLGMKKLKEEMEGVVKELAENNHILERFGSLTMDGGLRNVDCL
As to conditions: at 1 µM.

For `COc1cc2ncnc(Nc3ccc(Oc4ccccc4)cc3)c2cc1OC`, the residual activity in assay [1] stood at 111%; in assay [2] it was 96%; in assay [3] it was 95%; in [4] it was 106%; in [5], 92%; in assay [6], 110%. Also, the residual activity in assay [7] amounted to 106%; in assay [8], 103%; in [9], 91%; in assay [10], 72%.
